Screening results from PubChem.
Many of the other results were omitted from the sample, so hits are more common in it than they were.
PKM2 inhibitor: PKM2 (human) enzyme inhibition; purified PKM2, ATP generation, Kinase-Glo luminescence; 260,000 tested, 0.058% active; Potency, µM (doses to about 57.5 µM), inactives show top-dose activity change, negative = inhibition, actives largely listed as inhibitors; P14618; AID 1634; active = well fitted inhibition curve with a large enough effect; also: nearly all actives have a fitted effect of over 60% in size
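Enzyme run at intermediate activity with final 0.1 mM ADP, 0.5 mM PEP (50 mM imidazole pH7.2, 50 mM KCl, 7 mM MgCl2), incubated 1 h at r.t. ATP formed read by Kinase-Glo luminescence, normalized to no-enzyme (full inhibition) and uninhibited wells.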
* marks the source's active call; other numbers are inactive results. Potency is read from the fitted curve at half-maximal effect.

SMILES	PKM2 inhibitor
N#CC(C#N)=NNc1ccc(S(=O)(=O)N2CCCC2)cc1	32%
CN(C)C(=O)Oc1ccc(OCc2nc3ccccc3[nH]2)cc1	11µM*
O=[N+]([O-])c1cc(F)c(N2CCCC2)cc1Br	8%
CSc1nc2ccccc2n1C(=O)Oc1ccccc1	32%
CCC(C)C1(CC)C(=O)NC(=O)N=C1N (centres undefined)	-10%
O=C1C2CCN(CC2)[C@@H]1Cc1ccc2ccccc2c1O	42%
O=c1[nH]c(=S)[nH]c(O)c1N=Nc1ccc(S(=O)(=O)N2CCOCC2)cc1	-7%
O=C(O[C@@H]1Cc2c(O)cc(O)cc2O[C@@H]1c1cc(O)c(O)c(O)c1)c1cc(O)c(O)c(O)c1	42%
CN(C)C(=S)SSC(=S)N(C)C	14µM*
O=C1NC(=O)C(=Cc2csc3ccccc23)C(=O)N1	39%
